Pol eta inh-1 – qHTS for Inhibitors of Polymerase Eta | DNA polymerase eta (Homo sapiens), Q9Y253 | recombinant Pol eta, fluorescent DNA replication assay | Potency, µM (titrated, usually from 114 µM), without a hit: top-dose activity change, negative = inhibition, usual class: inhibitors | 390,000 compounds, 1.2% hits; further: on the % scale 0 is the no-effect control and ±100 the full control effect
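Pol eta (10 nM) was preincubated with compounds for 15 min at room temperature, after which fluorescent replication substrate (50 nM final) was added to start the reaction. Fluorescence was read kinetically at 0 and 10 min.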
WRN helicase inh – qHTS for Inhibitors of WRN Helicase. 360,000 compounds, 0.46% hits. Potency, µM (doses to about 114 µM), for inactives: at the top dose activity change, negative = inhibition, actives largely listed as inhibitors. WRN helicase unwinding, fluorescent forked duplex, kinetic; further: on the % scale 0 is the no-effect control and ±100 the full control effect; nearly all actives have a fitted effect of over 55% in size
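Fluorescence dequenching readout, ex 525 nm/em 598 nm, kinetic mode: forked duplex DNA (100 nM final) with adjacent fluorophore and quencher unwound by WRN (20 nM final) with 2 mM ATP. Compound preincubation 15 min, room temperature.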
Pol kappa inh-1 – qHTS for Inhibitors of Polymerase Kappa | Potency, µM (series often up to 107 µM), without a hit: at the highest dose activity, negative = inhibition, most hits filed as inhibitors | AID 588579, 2011 | 400,000 compounds, 0.53% hits | purified Pol kappa, fluorescent DNA synthesis assay, 10 min; further: on the % scale 0 is the no-effect control and ±100 the full control effect
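Kinetic fluorescence screen: compound preincubated 15 min RT with 10 nM enzyme; 50 nM substrate (final) initiates; reads at 0/10 min.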
Pol iota inh – qHTS for Inhibitors of Polymerase Iota. DNA polymerase iota (Homo sapiens), Q9UNA4. Pol iota fluorescent replication assay, 10 min. Potency, µM (titrated, usually from 115 µM), inactives show top-dose activity, negative = inhibition, actives largely listed as inhibitors. 390,000 compounds, 1% hits. AID 588590, 2011
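Pol iota at 10 nM preincubated 15 min with compounds at room temperature; reaction started with fluorescent substrate, 50 nM final. Fluorescence read kinetically at 0 and 10 min; buffer-only wells as negative control.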
Pol beta inh – qHTS Assay for Inhibitors of DNA Polymerase Beta; AID 485314, 2010; 340,000 compounds, 1.3% hits; P06746; Pol beta primer extension/strand displacement, fluorescence kinetic; Potency, µM (series often up to 114 µM), inactives show at the highest dose activity change, negative = inhibition, usual class: inhibitors; further: on the % scale 0 is the no-effect control and ±100 the full control effect
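Enzyme-only controls used 10 nM Pol beta; buffer lacking enzyme served as negative control. Compound preincubated 15 min, then 50 nM substrate added; 0 and 10 min reads at room temperature.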
TbPGK inh – qHTS for inhibitors of Phosphogylcerate Kinase: Hit Validation Screen; shares compounds with Pol kappa inh-1; TbPGK coupled GAPDH assay, Kinase-Glo luminescence; Potency, µM (top dose mostly 57.5 µM), without a hit: top-dose activity change, negative = inhibition, most hits filed as inhibitors; 500 compounds, 79% hits; AID 686980, 2013; further: on the % scale 0 is the no-effect control and ±100 the full control effect; nearly all actives have a fitted effect of over 65% in size
Target sequence (P07378 whole entry, looked up): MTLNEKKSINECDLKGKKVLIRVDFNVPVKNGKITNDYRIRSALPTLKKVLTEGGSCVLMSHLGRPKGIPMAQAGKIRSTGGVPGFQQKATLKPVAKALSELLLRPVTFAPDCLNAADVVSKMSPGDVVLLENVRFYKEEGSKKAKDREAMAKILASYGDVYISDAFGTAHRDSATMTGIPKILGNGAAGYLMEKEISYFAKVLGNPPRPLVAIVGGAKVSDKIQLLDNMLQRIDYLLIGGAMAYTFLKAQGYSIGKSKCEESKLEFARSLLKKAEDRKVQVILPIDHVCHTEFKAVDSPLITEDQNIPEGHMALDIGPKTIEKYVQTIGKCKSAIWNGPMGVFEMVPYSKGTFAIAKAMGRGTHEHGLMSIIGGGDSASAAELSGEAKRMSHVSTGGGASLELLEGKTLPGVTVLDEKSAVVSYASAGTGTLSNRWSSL
Pol iota confirm – qHTS for Inhibitors of Polymerase Iota: Confirmatory Assay for Cherry-picked Compounds; Pol iota primer extension, TAMRA/BHQ fluorescence; shares compounds with Pol kappa inh-1; AID 720496, 2013; 1,500 compounds, 77% hits; Potency, µM, hits mostly inhibitors
Pol kappa inh-2 – qHTS for Inhibitors of Polymerase Kappa: Confirmatory Assay for Cherry-picked Compounds. purified Pol-kappa, fluorescent strand-displacement substrate. shares compounds with Pol eta inh-1. Potency, µM, hits mostly inhibitors. AID 720501, 2013. 920 compounds, 76% hits
Pol eta inh-2 – qHTS for Inhibitors of Polymerase Eta: Confirmatory Assay for Cherry-picked Compounds. shares compounds with Pol eta inh-1. Pol eta primer extension, TAMRA/BHQ fluorescence, 10 min. Potency, µM, most hits filed as inhibitors. AID 720502, 2013. 2,600 compounds, 64% hits
* hit, by the source's call; u = inconclusive; x = no result given; [ ] = another dose, or the depositor's remark. An excerpt weighted towards active compounds, which were near 2.3% of everything screened. The call rests on the fitted dose curve; in most records, active means well fitted curve in the direction sought with a large enough effect; inconclusive means small, poorly fitted or top-dose-only effect, or another doubt; inactive means no such curve, though single readings can be large; an effect the other way counts as inactive or inconclusive. Potency means the concentration at half of the fitted maximal effect.

SMILES | Pol eta inh-1 | WRN helicase inh | Pol kappa inh-1 | Pol iota inh | Pol beta inh | Pol iota confirm | Pol eta inh-2 | others
CC(C)(Oc1ccc(Cl)cc1)C(=O)OCC(=O)N1CCN(c2ccccc2)CC1 | -14% | -6% | -14% | 46% | x | x | x
CCOc1cccc(N2C(=O)/C(=C/c3ccco3)C(=O)NC2=S)c1 | 3.2µM* | 35µM* | 22µM* | u | 7.9µM* | 9.5* | 15* | TbPGK inh=9.2µM*
Cc1cc(/C=C2\C(=O)NC(=O)N(c3cccc(F)c3)C2=O)c(C)n1-c1cc(C(=O)O)cc(C(=O)O)c1 | 10µM* | u | 50µM* | 16µM* | 22µM* | u | 21*
COc1cc2c(c3oc4cccc(O)c4c(=O)c13)C1C=CO[C@@H]1O2 (stereo partly specified) | x | x | 7%[60.1 µM] | x | x | x | x
O=C(O)CCn1cc(C=C2C(=O)NC(=S)NC2=O)c(-c2cc3ccccc3oc2=O)n1 | 20µM* | u | u | 40µM* | -25% | 67* | 30*
Cc1cccc(N2C(=O)NC(=O)/C(=C/c3ccc(-c4ccc(C(=O)O)c(Cl)c4)o3)C2=O)c1 | x | x | x | x | 24% | x | x
Cc1cc(NC(=O)c2cc(-c3cccc(Cl)c3)on2)nn1Cc1ccc(Cl)cc1 | 0% | x | 0% | 58% | 36% | x | x
COc1ccc(CN2C(=O)NC(=O)/C(=C/c3ccc([N+](=O)[O-])s3)C2=O)cc1 | 14µM* | 40µM* | 22µM* | u | 22µM* | 24* | 5.4*
COCCN(C(=O)CCl)c1c(C)cccc1C | x | x | 11%[60.1 µM] | x | x | x | x
CCC1(CC)CCNC1=O | x | x | 10%[60.1 µM] | x | x | x | x
NC(=O)C1CCN(/C=C2\C(=O)NC(=O)N(Cc3ccco3)C2=O)CC1 | 18µM* | u | 79µM* | 20µM* | u | x | x
O=C1NC(=O)N(Cc2ccc(F)cc2)C(=O)/C1=C\c1ccc(N2CCCC2)cc1 | 32µM* | u | u | 14µM* | 35µM* | 67* | 60*
O=C1NC(=O)N(c2cccc(Cl)c2)C(=O)/C1=C\c1ccc(Sc2nc3ccccc3[nH]2)o1 | 18µM* | 89µM* | 22µM* | u | 32µM* | 75* | 27*
CCCC[C@@H](C)[C@@H](OC(=O)C[C@@H](CC(=O)O)C(=O)O)[C@H](C[C@@H](C)CCCCCC[C@@H](O)C[C@H](O)[C@H](C)N)OC(=O)C[C@@H](CC(=O)O)C(=O)O | x | x | -2%[60.1 µM] | x | x | x | x
COc1ccc(/C=C2/C(=O)N(Cc3ccco3)C(=O)N(C(C)C)C2=O)cc1 | 4.5µM* | -33%[11.6 µM] | 20µM* | 7.9µM* | 20µM* | 21* | 11* | TbPGK inh=u
CCN(CC)C(=O)Cn1cc(S(=O)(=O)CC(=O)NCc2ccc(C)cc2)c2ccccc21 | -23% | 6% | -2% | 30% | x | x | x
O=c1[nH]c(=O)n(-c2ccccc2)c(O)c1/C=C/C=Nc1ccccc1 | u | -18% | -8% | u | u | x | x
Cc1cccn2c(=O)cc(COc3cccc(NC(=O)COc4ccc(F)cc4)c3)nc12 | u | x | -13%[60.1 µM] | -4% | -27% | x | x

Compound activity (PubChem)
